This note sets out measurements from PubChem BioAssay (Tox21).

Values joined by “and” are separate entries in the source; they are usually repeats but may differ in a detail not shown here. Equal values may be shown once. Values without a mark were called inactive. Active and inactive are the calls of the source. Unless noted, the call rests on the fitted dose curve; in most records, active means well fitted curve in the direction sought with a large enough effect in the repeat runs; inconclusive means weak or mixed curves; inactive means no such curve, though single readings can be large; an effect the other way counts as inactive or inconclusive.

Assay [1] is described as follows: qHTS assay to identify small molecule antagonists of the thyroid receptor (TR) signaling pathway - cell viability counter screen (AID 743064). Further: nearly all actives have a fitted effect of over 50% in size. Further: potency means the concentration at half of the fitted maximal effect. In outline:
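GH3.TRE-Luc cells, 4 h pre-plating; cpd + T3 1 nM final; 37 °C 23.5 h; CellTiter-Fluor 30 min; fluorescence read.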
A general note: In qHTS, concentration-response curves come from the screen itself.

Assay [2] in a line: qHTS assay to identify small molecule antagonists of the thyroid receptor (TR) signaling pathway (AID 743065). Further: nearly all actives have a fitted effect of over 55% in size. Further: potency means the concentration at half of the fitted maximal effect. In outline:
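Antagonism measured as loss of luciferase signal in GH3 cells stably carrying a TRE-luciferase reporter, co-treated with compound and T3 (1 nM final) for 23.5 h at 37 C. Viability was read in the same well by CellTiter-Fluor.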

For assay [3], the system named is thyroid hormone receptor (rat, GH3 cells). As to the kind of experiment: qHTS assay to identify small molecule agonists of the thyroid receptor (TR) signaling pathway (AID 743066; calls by dose curve; further: potency means the concentration at half of the fitted maximal effect).
Assay [4] has as its target Estrogen receptor (Homo sapiens) (UniProt P03372). Nature of the assay: qHTS assay to identify small molecule antagonists of the estrogen receptor alpha (ER-alpha) signaling pathway (AID 743069; active means well fitted curve in the direction sought with a large enough effect in the signal ratio in the repeat runs, not every such curve was filed as active; inconclusive means weak or mixed curves, or effect the other way; inactive means no such curve, though single readings can be large or run the other way; the % refers to the signal ratio; further: potency means the concentration at half of the fitted maximal effect). Put shortly: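 Antagonist mode: compounds in DMSO were co-added with 17beta-estradiol to ER-alpha-bla HEK293 cells (2% charcoal-stripped serum) and left 18 h at 37C. Reporter inhibition was measured as FRET fluorescence after 2 h LiveBLAzer substrate at room temperature.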

Assay [5] can be described thus: qHTS assay to identify small molecule antagonists of the estrogen receptor alpha (ER-alpha) signaling pathway - cell viability counter screen (AID 743074; calls by dose curve;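 further: HEK293 cells carrying ER-alpha-UAS-bla reporter stimulated with 17beta-estradiol; nearly all actives have a fitted effect of over 45% in size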).
Assay [6] concerns the target Estrogen receptor (Homo sapiens) (UniProt P03372). As to the kind of experiment: qHTS assay to identify small molecule agonists of the estrogen receptor alpha (ER-alpha) signaling pathway (AID 743075; calls by dose curve;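 further: HEK293 GripTite cells with ER-alpha and UAS-driven beta-lactamase reporter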; further: potency means the concentration at half of the fitted maximal effect).
The target is the same in assay [7]. As to the kind of experiment: qHTS assay to identify small molecule agonists of the estrogen receptor alpha (ER-alpha) signaling pathway using the BG1 cell line (AID 743079). Further: nearly all actives have a fitted effect of over 20% in size. To be noted: BG1Luc4E2 cells, ERE-luciferase agonist, 22 h.
A short description of assay [8]: qHTS assay to identify small molecule antagonists of the estrogen receptor alpha (ER-alpha) signaling pathway using the BG1 cell line (AID 743080; calls by dose curve;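 further: BG1 cells stimulated with 17beta-estradiol alongside compound; nearly all actives have a fitted effect of over 25% in size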; further: potency means the concentration at half of the fitted maximal effect). Put shortly:
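BG1Luc4E2, endogenous ER-alpha, 4xERE-luc; 5 d charcoal-stripped FBS, phenol red free; 24 h plating; cpd + 17beta-estradiol 21.5 h, 37 C/5% CO2; CellTiter-Fluor viability 30 min, then ONE-Glo luciferase 30 min RT.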

Assay [9] is described as follows: qHTS assay to identify small molecule antagonists of the estrogen receptor alpha (ER-alpha) signaling pathway using the BG1 cell line - cell viability counter screen (AID 743081).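 Further: compound given together with 17beta-estradiol as the ER stimulus; nearly all actives have a fitted effect of over 45% in size.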
The target of assay [10] is Aromatase (Homo sapiens) (UniProt P11511). As to the kind of experiment: qHTS assay to identify aromatase inhibitors (AID 743083). Further: nearly all actives have a fitted effect of over 55% in size. Further: potency means the concentration at half of the fitted maximal effect.
Chain of Aromatase (Homo sapiens) (P11511 whole entry, looked up): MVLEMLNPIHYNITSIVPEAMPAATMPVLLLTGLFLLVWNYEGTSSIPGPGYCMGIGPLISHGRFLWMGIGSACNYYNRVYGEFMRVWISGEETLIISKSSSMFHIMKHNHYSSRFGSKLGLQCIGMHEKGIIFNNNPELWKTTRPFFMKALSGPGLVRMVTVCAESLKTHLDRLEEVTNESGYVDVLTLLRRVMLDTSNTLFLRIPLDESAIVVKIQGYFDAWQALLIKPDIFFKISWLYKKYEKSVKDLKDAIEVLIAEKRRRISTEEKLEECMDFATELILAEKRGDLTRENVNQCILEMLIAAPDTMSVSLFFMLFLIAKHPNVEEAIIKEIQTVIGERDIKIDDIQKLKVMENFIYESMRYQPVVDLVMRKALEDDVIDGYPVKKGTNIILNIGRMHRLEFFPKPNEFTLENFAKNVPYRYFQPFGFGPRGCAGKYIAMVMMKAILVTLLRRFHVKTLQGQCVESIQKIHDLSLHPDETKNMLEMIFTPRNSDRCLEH
On the % scale 0 is the no-effect control and ±100 the full control effect.

Chain of Estrogen receptor (Homo sapiens) (P03372 whole entry, looked up): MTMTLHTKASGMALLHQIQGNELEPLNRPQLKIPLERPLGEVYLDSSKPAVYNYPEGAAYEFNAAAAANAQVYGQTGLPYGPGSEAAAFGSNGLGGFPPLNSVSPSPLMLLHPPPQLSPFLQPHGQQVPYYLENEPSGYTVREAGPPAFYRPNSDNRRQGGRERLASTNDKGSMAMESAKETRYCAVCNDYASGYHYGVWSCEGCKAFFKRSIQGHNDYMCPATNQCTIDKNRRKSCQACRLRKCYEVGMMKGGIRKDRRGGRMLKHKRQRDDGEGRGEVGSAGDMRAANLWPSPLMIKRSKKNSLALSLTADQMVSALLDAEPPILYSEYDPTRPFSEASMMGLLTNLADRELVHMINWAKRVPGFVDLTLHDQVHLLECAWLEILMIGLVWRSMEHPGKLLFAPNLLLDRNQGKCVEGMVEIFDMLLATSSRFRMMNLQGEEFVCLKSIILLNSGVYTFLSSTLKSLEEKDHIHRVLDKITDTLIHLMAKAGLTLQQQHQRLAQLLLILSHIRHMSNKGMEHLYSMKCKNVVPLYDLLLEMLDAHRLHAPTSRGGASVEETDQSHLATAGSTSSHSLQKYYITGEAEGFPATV

Consider `C=CCCC#N`, for which the Potency result in [1], in assay [2], in assay [3], in assay [4], in assay [5] and in assay [6] was “inactive” each time. For the same molecule, the Potency entry in assay [8], in [9] and in assay [10] was “inactive” in each case. The activation in [7] (at 70.3 µM (top of the series)) is -1.77%.

Consider `C[C@H](N)C(=O)c1ccccc1`, for which the Potency entry in assay [1], in [2], in [3], in assay [4], in assay [5] and in [6] was “inactive” in each case. The Potency result in [8], in assay [9] and in [10] was “inactive” in each case. In addition, the activation is -5.09% in assay [7] (at 70.3 µM (top of the series)) and 4.39% in [7] (at 95 µM (top of the series)).

`N[C@@H](Cc1ccc(Oc2cc(I)c(O)c(I)c2)c(I)c1)C(=O)O`: the Potency result in [1], in [2], in assay [4], in [5], in assay [6] and in assay [8] was “inactive” in each case. Besides, the Potency entry in assay [9] and in assay [10] was “inactive” throughout. The Potency in assay [3] is 0.168 µM (active). For the same molecule, the activation in [7] (at 70.3 µM (top of the series)) is -1.5%.

With `NC1(c2ccccc2)CCCCC1`, the Potency is 42.9 µM (active) in assay [1] and 48.1 µM (active) in [2]. Moreover, the Potency entry in assay [3], in assay [4], in [5], in assay [6], in assay [8] and in assay [9] was “inactive” in each case. In assay [10], the Potency result was “inactive”. In [7] (at 70.3 µM (top of the series)), the activation is 0.0889%.

Take `CCN[C@@H](C)Cc1ccccc1`: the Potency result in assay [1], in assay [2], in [3], in assay [4], in assay [5] and in [6] was “inactive” each time. Also, the Potency result in [8], in assay [9] and in assay [10] was “inactive” each time. In addition, the activation in [7] (at 95 µM (top of the series)) is 0.895%.

For the molecule `C=C1C[C@@H]2[C@H](CC[C@]3(C)C(=O)CC[C@@H]23)[C@@]2(C)C=CC(=O)C=C12`, the Potency result in [1] is “inactive”.

With `CN(CCO)CCO`, the Potency entry in [1], in [2], in [3], in [4], in assay [5] and in assay [6] was “inactive” in each case. Besides, the Potency result in assay [8], in [9] and in [10] was “inactive” throughout. Also, the activation in assay [7] (at 95 µM (top of the series)) was -2.37%.

In the case of `NNC(N)=O`, the Potency result in assay [1], in [2], in assay [3], in [4], in assay [5] and in assay [6] was “inactive” in each case. For the same molecule, the Potency result in assay [8], in assay [9] and in assay [10] was “inactive” throughout. In addition, the activation in assay [7] (at 95 µM (top of the series)) was -3.44%.

Consider `NC(=O)CS(=O)C(c1ccccc1)c1ccccc1` (stereo unspecified), for which the Potency entry in [1], in assay [2], in [3], in assay [4], in assay [5] and in assay [6] was “inactive” each time. Moreover, the Potency result in assay [8], in [9] and in assay [10] was “inactive” in each case. For the same molecule, the activation in [7] (at 70.3 µM (top of the series)) is -2.29%.

As for `O=P(O)(O)c1ccccc1`, the Potency result in [1], in assay [2], in [3], in assay [4], in assay [5] and in assay [6] was “inactive” in each case. For the same molecule, the Potency entry in assay [8], in [9] and in [10] was “inactive” each time. In assay [7] (at 70.3 µM (top of the series)), the activation is 0.284%.

In the case of `CCN(CC)C1CCCCC1`, the Potency entry in [1], in assay [2], in [3], in assay [4], in assay [5] and in assay [6] was “inactive” in each case. Besides, the Potency result in assay [8], in [9] and in assay [10] was “inactive” in each case. Besides, in assay [7] (at 70.3 µM (top of the series)), the activation was 6.19%.

On to `O=[N+]([O-])CCO`, for which the Potency result in assay [1], in assay [2], in assay [3], in assay [4], in assay [5] and in assay [6] was “inactive” throughout. In addition, the Potency result in [8], in assay [9] and in assay [10] was “inactive” in each case. In [7] (at 95 µM (top of the series)), the activation was -2.33%.

As for `OP(O)c1ccccc1`, the Potency result in assay [1], in assay [2], in assay [3], in assay [4], in assay [5] and in assay [6] was “inactive” in each case. Besides, the Potency result in [8], in [9] and in assay [10] was “inactive” each time. In addition, the activation in assay [7] (at 95 µM (top of the series)) is 6.24%.

As to `O=C(NC(O)C(Cl)(Cl)Cl)NC(O)C(Cl)(Cl)Cl` (stereo unspecified), the Potency entry in [1], in assay [2], in [3], in assay [4], in [5] and in [6] was “inactive” in each case. The Potency result in assay [8], in assay [9] and in [10] was “inactive” throughout. Also, the activation in assay [7] (at 70.3 µM (top of the series)) was 4.91%.

In the case of `CCN(CCO)CCO`, the Potency entry in [1], in assay [2], in assay [3], in assay [4], in assay [5] and in assay [6] was “inactive” in each case. Also, the Potency result in [8], in assay [9] and in assay [10] was “inactive” throughout. The activation in assay [7] (at 70.3 µM (top of the series)) was -3.36%.

On to `c1cncc([C@@H]2CCCCN2)c1`, for which the Potency result in [1], in [2], in [3], in assay [4], in [5] and in [6] was “inactive” throughout. Moreover, the Potency result in assay [8], in [9] and in [10] was “inactive” throughout. Moreover, the activation in assay [7] (at 70.3 µM (top of the series)) was -1.75%.

With `NCCOS(=O)(=O)O`, the Potency entry in assay [1], in assay [2], in assay [3], in assay [4], in assay [5] and in [6] was “inactive” throughout. The Potency result in [8], in assay [9] and in [10] was “inactive” in each case. In assay [7] (at 70.3 µM (top of the series)), the activation was -1.11%.

With `CNC(=O)NC(O)C(Cl)(Cl)Cl` (stereo unspecified), the Potency result in assay [1], in assay [2], in assay [3], in assay [4], in assay [5] and in assay [6] was “inactive” each time. In addition, the Potency result in [8], in assay [9] and in assay [10] was “inactive” throughout. Besides, the activation in [7] (at 70.3 µM (top of the series)) is 2.72%.

Turning to `COc1ccc(C=O)cc1O`, the Potency entry in assay [1], in assay [2], in assay [3], in [4], in assay [5] and in [6] was “inactive” throughout. Also, the Potency entry in assay [8], in assay [9] and in [10] was “inactive” throughout. For the same molecule, the activation in assay [7] (at 95 µM (top of the series)) is 10.8%.

Regarding `Clc1cc2c(cc1Cl)Oc1cc(Cl)c(Cl)cc1O2`, the activity change, negative = cytotoxic in assay [1] is 5.73% [at 0.341 µM]. The results for the activity, negative = inhibition in assay [2] and in assay [4] were 0.19% [at 0.341 µM] and -7.88% [at 0.274 µM], respectively. In addition, the activation in assay [3] was -1.12% [at 0.329 µM]; in [6], -4.62% [at 0.274 µM]; in [7] (at 0.341 µM (top of the series)), -0.247%. Further, in assay [5], the activity, negative = cytotoxicity is 14.4% [at 0.274 µM]. In addition, the Potency in assay [8] was 0.0007 µM (active). In addition, the activity change, negative = cytotoxicity in assay [9] was -0.0382% [at 0.341 µM].

Regarding `CC(O)CCl` (stereo unspecified), the Potency result in assay [1], in assay [2], in assay [3], in assay [4], in assay [5] and in assay [6] was “inactive” throughout. Also, the Potency result in assay [8], in assay [9] and in assay [10] was “inactive” each time. Also, the activation in [7] (at 70.3 µM (top of the series)) was 8.02%.

Regarding `BrCC1CO1` (stereo unspecified), the Potency result in [1], in assay [2], in assay [3], in assay [4], in assay [5] and in assay [6] was “inactive” in each case. Also, the Potency result in assay [8], in [9] and in assay [10] was “inactive” in each case. In assay [7] (at 95 µM (top of the series)), the activation was 8.58%.

For `C[C@H]1CCCC(=O)CCC/C=C/c2cc(O)cc(O)c2C(=O)O1`, the Potency in assay [1] is 23.4 µM (active) and 20 µM (active); in assay [2] it was 23.4 µM (active) and 15.9 µM (active); in assay [4], 47.2 µM [inconclusive] (active); in assay [6], 13.3 nM [inconclusive] (active) and 71.5 nM [inconclusive] (active); in assay [8], 22.4 µM (active); in assay [10], 23.4 µM (active). The Potency entry in assay [3] and in [5] was “inactive” throughout. The activation in assay [7] (at 32.5 µM (top of the series)) was -13.6% (active); in assay [7] (at 70.3 µM (top of the series)), -34.9% (active).
